# According to publication PMC4336329 (PLoS ONE, 2015):
# About 14,000 (4.5%) of roughly 310,000 compounds showed an effect of 50% or more. Effects have a minus sign here. Only a selection was taken, and strong results are over-represented in it overall.
# Target: human ether-à-go-go-related gene (hERG) potassium channel (human, UniProt Q12809)
# Assay: primary screen, population patch clamp on CHO cells stably expressing hERG; higher = less effect of the substance
# 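Note: peak tail current of the secondary pulse compared with the same well before compound.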
# human ether-à-go-go-related gene (hERG) potassium channel, sequence (Q12809 whole entry, looked up): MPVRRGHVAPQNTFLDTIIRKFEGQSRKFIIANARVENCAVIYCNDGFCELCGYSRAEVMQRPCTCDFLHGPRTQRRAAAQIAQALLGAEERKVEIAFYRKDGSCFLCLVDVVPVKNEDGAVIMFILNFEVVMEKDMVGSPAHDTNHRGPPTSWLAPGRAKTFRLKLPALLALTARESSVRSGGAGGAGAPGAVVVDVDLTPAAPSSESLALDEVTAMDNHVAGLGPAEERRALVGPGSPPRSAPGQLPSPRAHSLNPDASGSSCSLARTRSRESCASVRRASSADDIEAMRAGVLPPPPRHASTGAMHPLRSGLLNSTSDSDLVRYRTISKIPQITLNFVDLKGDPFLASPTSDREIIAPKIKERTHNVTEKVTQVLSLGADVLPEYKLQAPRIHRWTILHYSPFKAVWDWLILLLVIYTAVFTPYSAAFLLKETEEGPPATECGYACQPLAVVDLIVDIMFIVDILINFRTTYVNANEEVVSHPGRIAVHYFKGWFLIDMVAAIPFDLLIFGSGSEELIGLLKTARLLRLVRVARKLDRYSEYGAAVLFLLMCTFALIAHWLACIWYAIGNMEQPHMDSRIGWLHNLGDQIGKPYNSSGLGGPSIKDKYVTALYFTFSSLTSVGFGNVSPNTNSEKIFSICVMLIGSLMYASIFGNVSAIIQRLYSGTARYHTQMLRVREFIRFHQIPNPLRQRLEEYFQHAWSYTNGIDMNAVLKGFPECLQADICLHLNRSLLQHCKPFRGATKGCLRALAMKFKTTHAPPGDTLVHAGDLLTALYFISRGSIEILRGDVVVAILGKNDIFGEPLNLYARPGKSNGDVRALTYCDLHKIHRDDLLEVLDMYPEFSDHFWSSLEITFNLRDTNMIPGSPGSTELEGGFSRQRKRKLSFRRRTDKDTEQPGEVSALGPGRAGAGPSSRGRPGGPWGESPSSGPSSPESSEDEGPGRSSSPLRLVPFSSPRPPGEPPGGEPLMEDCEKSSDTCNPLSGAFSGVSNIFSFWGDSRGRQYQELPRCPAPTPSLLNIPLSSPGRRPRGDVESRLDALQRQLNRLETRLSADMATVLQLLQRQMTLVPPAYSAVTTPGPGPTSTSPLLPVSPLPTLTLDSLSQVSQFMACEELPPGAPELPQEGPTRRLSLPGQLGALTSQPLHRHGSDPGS
row,Structure (SMILES),"hERG current change (%, negative = inhibition) at 10uM"
1,CCCC(=O)OCC(=O)Nc1cc(Cl)ccc1[N+](=O)[O-],16.8%
2,Cn1c(=O)n(CCCOc2ccc(Br)cc2)c2ccccc21,-3.96%
3,N=c1c(S(=O)(=O)c2ccccc2)cc2c(=O)n3ccccc3nc2n1Cc1cccnc1,-59.2%
4,COCCNC(=O)c1cc(-c2ccncc2)nc2ccc(S(=O)(=O)N3CCOCC3)cc12,-32.3%
5,COc1ccc(N2CCN(CCCNC(=O)CN3CCN(Cc4ccccc4C)C3=O)CC2)cc1,-46.5%
6,CC(C)Sc1ccc([N+](=O)[O-])cc1C(=O)Nc1ccncc1,-11.7%
7,C=CCNC(=O)/C(=C\c1cccc([N+](=O)[O-])c1)NC(=O)c1ccccc1,-53.4%
8,O=C(CCCN1C(=O)c2cccnc2C1=O)N1CC(=O)N(CCc2ccccc2)C(=O)C1,-9.44%
9,COc1cc(C(=O)OCC(=O)c2c[nH]c3ccccc23)ccc1OCC(=O)N1CCOCC1,5.92%
10,COC(=O)[C@H]1[C@H]2C[C@@H]3c4[nH]c5cc(OC)ccc5c4CCN3C[C@H]2C[C@@H](OC(=O)c2cc(OC)c(OC)c(OC)c2)[C@@H]1OC,-12.4%
11,Cc1cccc(C)c1NC(=O)COC(=O)c1cccnc1,4.43%
12,O=C(C1CCCCC1)N1CCN(S(=O)(=O)c2cccc([N+](=O)[O-])c2)CC1,-13.1%
13,O=C(CSc1n[nH]c(-c2ccccn2)n1)Nc1ccccc1F,-1.74%
14,CCCCn1c(CN(C)Cc2ccccc2)nc2c1c(=O)n(C)c(=O)n2C,-39.9%
15,O=C(CC(Nc1cccc(Cl)c1Cl)C(=O)OCC(=O)c1cccs1)c1ccccc1 (stereo not drawn),-5.59%
16,CN1CCN(C(=O)c2ccc3c(c2)NC(=O)C(N2CCOCC2)S3)CC1 (stereo not drawn),3.85%
17,CC1C(=O)NN=C1C(=O)N/N=C/c1cccs1 (stereo not drawn),17.3%
18,O=C(CSc1nnc(-c2ccco2)n1Cc1ccccc1)c1ccccc1,-18.4%
19,CCn1c(=O)n(CC)c2cc(NC(=O)CSc3ccc([N+](=O)[O-])cn3)ccc21,-5.04%
20,O=C(C[n+]1cc(-c2ccccc2)n2c1CCC2)Nc1nc(-c2ccc(F)cc2)cs1.[Cl-],-20.3%
21,COc1ccc(CCNC(=O)COC(=O)C2COc3ccccc3O2)cc1 (stereo not drawn),-0.23%
22,CCC(C(=O)Nc1ccc(C)cc1)c1ccccc1 (stereo not drawn),19.1%

row,Structure (SMILES),"hERG current change (%, negative = inhibition) at 10uM"
1,O=C(c1ccco1)N1CCN(c2ncnc3c(-c4ccc(Cl)cc4)nsc23)CC1,4.82%
2,Cc1ccc(NC(=O)CNC2CCCCC2)cc1Cl,6.64%
3,COc1ccc(Cc2nc3c4c(ncn3n2)Oc2c(ccc3ccccc23)C4c2ccc(OC)c(OC)c2)cc1 (stereo not drawn),14.7%
4,Cc1noc(C)c1S(=O)(=O)N1CCC(C(=O)N2CCN(c3ccccc3Cl)CC2)CC1,-13.6%
5,COc1ccccc1C(CNC(=O)CNC(=O)c1ccc(Cl)c(Cl)c1)N1CCCC1 (stereo not drawn),-32.9%
6,Cc1cc(NC(=O)CCC(=O)N(Cc2ccc(F)cc2)C(C(=O)NC2CCCC2)c2ccco2)no1 (stereo not drawn),0.819%
7,Brc1c(-c2ccccc2)nc2n1Cc1ccccc1-2,21.8%
8,O=C(c1ccco1)N1N=C(c2ccc(Cl)cc2)CC1c1ccco1 (stereo not drawn),15%
9,O=C(CCc1nnc2ccc(N3CCC4(CC3)OCCO4)nn12)Nc1ccc(F)cc1,-40.2%
10,Cc1cc(C)cc(-n2c(SCC(=O)NCc3ccc4c(c3)OCO4)nc3ccccc3c2=O)c1,15.9%
11,CC1CN(C(=O)COC(=O)c2ccc(Cl)nc2)CC(C)O1 (stereo not drawn),6.41%
12,COc1cc(CNCCN2CCOCC2)ccc1OCc1cccc(Cl)c1.Cl,-63.2%
13,CN1CCc2c(sc3c2C(=O)NC(c2ccc4c(c2)OCO4)N3)C1 (stereo not drawn),-16.5%
14,O=C(Cc1ccccc1)N1CCCC(c2nc(-c3ccc(S(=O)(=O)N4CCCC4)cc3)no2)C1 (stereo not drawn),-9.11%
15,O=C(Nc1ccc2c(c1)C(=O)OC2)c1ccc(C(F)(F)F)cc1,17.3%
16,O=C(CSc1ccc(-c2ccco2)nn1)Nc1ccccc1F,-43.4%
17,CCn1cc(C(=O)NCc2ccco2)c(=O)c2cc(S(=O)(=O)N3CCC(C)CC3)ccc21,-36.5%
18,Cc1ccc(C)n1CCN1CCN(C(=O)CSc2nc3ccccc3nc2N2CCOCC2)CC1,-54.5%
19,O=C(CN1C(=O)COc2ccc(S(=O)(=O)N3CCCC3)cc21)N1CCCC1,9.85%
20,Cc1ccc(NC(=O)COC(=O)CSCC(=O)Nc2cc(C)on2)c(C)c1,-17.9%
21,CCO[C@@H]1OC(C(=O)N2CCN(Cc3ccc4c(c3)OCO4)CC2)=C[C@H](C2CC2)[C@H]1CCCO,-18.7%
22,CSc1ncccc1C(=O)OCC(=O)c1cccs1,19.4%

row,Structure (SMILES),"hERG current change (%, negative = inhibition) at 10uM"
1,C=CCNc1nc(Nc2ccc([N+](=O)[O-])cc2)nc(OC)n1,-14.1%
2,Cc1ccc(CS(=O)(=O)Cc2ccc(C(=O)NCCCN3CCOCC3)o2)cc1,6.75%
3,COc1ccc(N2CCN(CCCNC(=O)CCCn3c(=O)[nH]c4ccsc4c3=O)CC2)cc1,-9.7%
4,O=C(NNC(=S)NC(=O)c1ccccc1[N+](=O)[O-])c1ccccc1[N+](=O)[O-],15.1%
5,Cc1nc(NCCc2ccc(O)cc2)c2nnn(Cc3ccccc3)c2n1,0.0141%
6,CCCN1C2=NCCN2c2ccccc21.Cl,-9.75%
7,O=C(/C=C/Nc1ccc(F)c(Cl)c1)c1ccco1,-0.57%
8,O=C(NC1CCN(Cc2ccc(Cl)c(Cl)c2)CC1)c1ccccc1,-18.3%
9,O=[N+]([O-])c1ccc2c(c1)OCCOCCOCCOCCOCCOCCO2,-64.1%
10,CCCc1[nH]n(-c2ccc([N+](=O)[O-])cc2)c(=O)c1C=NCCCn1ccnc1,-76.4%
11,Cn1c(SCC(=O)Nc2nccs2)nnc1C12CC3CC(CC(C3)C1)C2,-6.22%
12,COc1ccc(C(=O)CNc2ccccc2C#N)cc1,28.1%
13,CC(C)=CCCC(C)CN1CCC(n2nccc2NC(=O)C2CCCC2)CC1 (stereo not drawn),-70.8%
14,O=C(O)CCCCCCCCc1cn(Cc2ccc(C(=O)c3ccccc3)cc2)nn1,19.5%
15,CCN(CC)CCn1c(NC(=O)c2ccc(C)cc2)nc2ccccc21,-63.2%
16,COc1nc2c(C)cccc2cc1-c1noc(-c2ccco2)n1,-8.01%
17,Cc1nc2cc(NC(=O)CS(=O)(=O)c3ccccc3)ccc2s1,-23.8%
18,CS(=O)(=O)Nc1cccc(C2=NN(C(=O)c3ccco3)C(c3cccs3)C2)c1 (stereo not drawn),-59%
19,Cc1cc(C)nc(/N=C(\N)Nc2ccc(-c3ccccc3)cc2)n1,-81.6%
20,CCc1ccccc1NC(=O)CNC(=O)CSC(=S)N1CCCC1,-3.17%
21,O=C([O-])c1cc(-c2ccccc2)cc(-c2ccccc2)[n+]1Cc1ccccc1,-10.1%
22,O=C(CCSc1ccccc1)N1CCCC1,10.9%

row,Structure (SMILES),"hERG current change (%, negative = inhibition) at 10uM"
1,O=C(COc1ccc(Cl)cc1)NCCSCc1cccc(Cl)c1,-13.5%
2,COc1cccc(NC(=O)CSc2nnc(-c3ccco3)c(-c3ccco3)n2)c1,-59.6%
3,Cc1ccc(C(OCC(O)CN2CCCCC2)c2ccccc2)cc1 (stereo not drawn),-86.6%
4,Nc1cc2ccccc2oc1=O,8.37%
5,Cc1c(NC(=O)C(c2ccccc2)c2ccccc2)cccc1C(=O)O,16%
6,CC1CC(C)CN(CCC(=O)Nc2ccc(Br)cc2)C1.Cl (stereo not drawn),-53.5%
7,CCN(CC)CCNc1ncnc2c1sc1nc(N3CCCC3)c3c(c12)CC(C)(C)OC3,-65.5%
8,CCSc1ncnc2c1sc1nc3c(cc12)COC(C)(C)C3,-2.04%
9,O=C(NCCN1CCOCC1)c1ccccc1[N+](=O)[O-],1.06%
10,CCOC(=O)c1ccc(NC(=O)COc2ccccc2CNCCc2ccccc2)cc1.Cl,-79.3%
11,CCN(CC)C(=O)CSc1nnc(-c2cccs2)n1Cc1ccco1,-11%
12,Cc1cccc(C)c1NC(=O)NCCCN1CCN(c2ccccc2)CC1,-41.1%
13,Cc1csc(NC(=O)c2ccc(C)s2)n1,6.99%
14,CCC(C)(C)c1ccc(OCC(=O)Nc2ccncc2)cc1,-16%
15,COc1ccc(S(=O)(=O)Nc2nc3ccccc3nc2NCC2CCCO2)cc1 (stereo not drawn),5.29%
16,Cc1ccc(S(=O)(=O)NCc2ccccc2C)cc1,11.6%
17,NNC(=O)c1ccc(COc2ccc([N+](=O)[O-])cc2)o1,-23.1%
18,CCCCn1c(N)c(N(CCC(C)C)C(=O)c2ccc([N+](=O)[O-])s2)c(=O)[nH]c1=O,-51.1%
19,COc1cc(Cl)c(CN2CCCC(CO)(Cc3ccccc3F)C2)cc1OC (stereo not drawn),-20.1%
20,COc1ccc(-c2cn3cccnc3n2)cc1F,12.2%
21,CCC(C)(C)NC(=O)C1c2ccccc2Oc2ccccc21,23%
